PMC4336329 (PLoS ONE, 2015)
Among all 310,000 compounds or so, about 2,200 (0.71%) showed an effect of 50% or more. The effect is printed as a negative number. The entries come from a sample that favours strong results as a whole.

Target: human ether-à-go-go-related gene (hERG) potassium channel (human, UniProt Q12809)
Test: primary screen, population patch clamp on CHO cells stably expressing hERG; higher = less effect of the substance

Chain of human ether-à-go-go-related gene (hERG) potassium channel (Q12809 whole entry, looked up): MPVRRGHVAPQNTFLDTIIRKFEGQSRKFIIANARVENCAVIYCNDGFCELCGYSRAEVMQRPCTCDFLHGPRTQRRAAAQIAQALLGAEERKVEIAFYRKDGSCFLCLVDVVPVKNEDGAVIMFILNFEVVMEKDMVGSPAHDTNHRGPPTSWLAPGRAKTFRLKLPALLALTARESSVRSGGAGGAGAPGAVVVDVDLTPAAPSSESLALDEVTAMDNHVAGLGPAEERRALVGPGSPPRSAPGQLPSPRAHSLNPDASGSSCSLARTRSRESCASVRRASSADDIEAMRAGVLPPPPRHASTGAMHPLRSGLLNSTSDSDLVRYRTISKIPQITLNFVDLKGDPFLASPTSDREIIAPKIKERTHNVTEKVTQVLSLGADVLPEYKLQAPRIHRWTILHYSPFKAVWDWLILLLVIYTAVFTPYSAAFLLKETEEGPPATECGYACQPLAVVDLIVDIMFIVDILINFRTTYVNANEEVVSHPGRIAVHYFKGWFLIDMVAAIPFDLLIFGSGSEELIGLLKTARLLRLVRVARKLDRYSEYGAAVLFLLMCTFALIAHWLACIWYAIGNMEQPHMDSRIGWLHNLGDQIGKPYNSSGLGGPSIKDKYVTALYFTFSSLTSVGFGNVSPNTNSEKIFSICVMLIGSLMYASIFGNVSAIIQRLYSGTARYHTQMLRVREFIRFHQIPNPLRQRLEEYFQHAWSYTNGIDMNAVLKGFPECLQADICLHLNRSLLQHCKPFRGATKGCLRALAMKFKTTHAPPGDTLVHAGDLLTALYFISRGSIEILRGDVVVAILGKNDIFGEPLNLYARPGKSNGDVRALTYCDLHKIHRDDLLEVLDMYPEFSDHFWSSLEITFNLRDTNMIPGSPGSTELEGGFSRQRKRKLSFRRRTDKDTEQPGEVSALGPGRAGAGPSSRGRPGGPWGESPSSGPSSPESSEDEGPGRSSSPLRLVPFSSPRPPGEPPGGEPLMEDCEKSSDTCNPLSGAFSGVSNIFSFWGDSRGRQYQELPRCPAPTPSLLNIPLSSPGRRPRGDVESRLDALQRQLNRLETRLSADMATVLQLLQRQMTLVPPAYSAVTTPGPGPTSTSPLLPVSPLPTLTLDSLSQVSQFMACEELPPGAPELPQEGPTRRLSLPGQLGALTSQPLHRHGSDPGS

SMILES	hERG current change (%, negative = inhibition) at 1uM
Cc1cc(N2CCN(S(=O)(=O)c3ccc(C)c(C)c3)CC2)c2ccccc2n1	-18.3%
Cc1c(N=C2NC(=O)/C(=C/c3cccc([N+](=O)[O-])c3)S2)c(=O)n(-c2ccccc2)n1C	12.1%
O=C(O)CCc1ccc(-c2ccccc2)n1-c1cccc(C(=O)O)c1	15.2%
CCn1c(SCC(=O)Nc2ccccc2)nnc1-c1cccs1	-13.8%
Cc1ccc2[nH]c(=O)c(CN(CCCN(C)C)C(=O)Nc3ccc(F)cc3)cc2c1	-37%
O=C(CSc1nncn1-c1ccccc1)Nc1cc(Cl)cc(Cl)c1	5.88%
CC(C)N1CCc2c(sc(NC(=O)CCS(=O)(=O)c3ccccc3)c2C(N)=O)C1.Cl	-2.04%
CCOC(=O)c1cnc2ccc(C(=O)OC)cc2c1NCCc1ccc(OC)c(OC)c1	0.861%
CCCCn1c(N)c(C(=O)NCCN2CCOCC2)c2nc3ccccc3nc21	-21%
CCCCN(C)Cc1c(C)[nH]c2c(ccc3ccccc32)c1=O	-56.1%
O=C(COc1ccc(S(=O)(=O)N2CCOCC2)cc1)N1CCCCCC1	25.1%
Cc1cc(OCC(=O)Nc2ccc3oc(-c4ccncc4)nc3c2)ccc1Cl	9.6%
Cc1c(C(=O)Nc2c(F)cccc2F)sc2ncnc(N3CCN(c4ccccc4)CC3)c12	4.01%
Cc1ccc(C#N)c(SCc2cccc(Br)c2)n1	17.2%
CCOC(=O)Cc1nnc(NC(=O)c2ccco2)s1	5.45%
Cc1ccc2cc(CN(CCN(C)C)C(=O)Nc3ccc(Cl)cc3)c(=O)[nH]c2c1	-20.7%
CCOC(=O)C1CCN(S(=O)(=O)c2ccc3[nH]c(=O)oc3c2)CC1	3.58%
CN1CC[C@@]2(C)c3cc(O)ccc3N(C)C2O1 (some centres unmarked)	4.17%
CCN1CCN(c2ncnc3scc(-c4ccc(C)c(C)c4)c23)CC1	-50.8%
Cc1ccc(CN=C(N)Nc2nc(C)cc(C)n2)cc1.Cl	-19.5%
O=C(Nc1nc(-c2cccs2)cs1)c1ccc(Cl)s1	-6.43%
CSc1ccc(CN2CCC(Cc3ccccc3)CC2)cc1	-29.6%

SMILES	hERG current change (%, negative = inhibition) at 1uM
O=C(NCc1cccnc1)/C(=C/c1ccc(Cl)cc1)NC(=O)c1ccccc1	-60.8%
Cc1c(CN(C)C)c2c(n1Cc1ccccc1)C(=O)c1ccccc1-2.Cl	-79%
CC(C)CCNC(=O)C12CN(Cc3ccccc3)CC1C(c1cccc([N+](=O)[O-])c1)=NO2 (centres unmarked)	9.69%
C#CCOCCOCCOCCNc1nc(N2CCOCC2)nc(N2CCN(C(=O)Cn3cc(CCC[NH+]=C(N)N)nn3)CC2)n1.[Cl-]	17.5%
COc1ccc(OCC(=O)Nc2ccc(OC)c(S(=O)(=O)N3CCCCC3)c2)cc1	-2.82%
CCn1c(=O)c(C(=O)NCCc2ccc(OC)c(OC)c2)c(O)c2ccccc21	8.62%
CC1(C)Cc2c(cnn2-c2ccc(F)cc2)C(NC(=O)C(C)(C)O)C1 (centres unmarked)	12.6%
COC(=O)c1ccc(/C=N/OCC(=O)NCc2ccc(F)cc2)cc1	3.32%
CCN1CCN(c2cc(C)c3cc(NC(=S)NCCCOC)ccc3n2)CC1	12.1%
COc1cc(OC)cc(C(=O)Nc2ccc3c(c2)OCCO3)c1	7.93%
Cc1ccc(S(=O)(=O)c2ccc(Cl)cc2)cc1S(=O)(=O)N1CCOCC1	3.5%
CCOC(=O)C1CCN(C(C)C(=O)c2c[nH]c3ccccc23)CC1 (centres unmarked)	-1.89%
COc1ccc(CC2(CO)CCN(Cc3ccc(OC(F)(F)F)cc3)CC2)cc1	-57.5%
O=C1CCN(CCc2ccccc2)CCN1[C@H](CO)c1ccccc1	-7.26%
COc1cccc(C(C(=O)NCC2CCCO2)N(CC2CCCO2)C(=O)CN2C(=O)c3ccccc3S2(=O)=O)c1 (centres unmarked)	12.5%
COc1cccc(CCc2nnc(CCC(=O)N3CCN(Cc4ccccn4)CC3)o2)c1	10.2%
CC(=O)c1c(N2CCN(c3ccc(F)cc3)CC2)nc(=S)n(-c2ccccc2)c1C	-69.3%
COc1cccc(CC2(CO)CCCN(Cc3cn[nH]c3-c3ccccc3)C2)c1 (centres unmarked)	-6.05%
Br.CCCCN1C2=NCCCN2c2ccccc21	-6.43%
COc1cc(OC)cc(C(=O)N2CCN(C3CCCCC3)CC2)c1.O=C(O)C(=O)O	-2.01%
COc1ccc(NC(C)=O)cc1S(=O)(=O)N1CCN(C/C=C/c2ccccc2)CC1	-48.1%
COc1cc(Cl)ccc1OCc1cc(C(=O)N(C)CC2CCCCO2)no1 (centres unmarked)	2.24%
